According to PubChem BioAssay AID1159580 (chemical genetic matrix, 2015):
Out of some 5,500 compounds screened, about 2,000 (36%) were called active. Not shown: some 18% with an inconclusive outcome. Cut-off read from the data, not from the text of the source: active = normalized growth mostly below about 0.91 (no sharp cut-off); inconclusive = no clear call, values can overlap the other calls; inactive = mostly above about 0.92. The list shows a part of the results.

Assay: chemical genetic growth profiling, strain panel (AID 1159580);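 note: tested at 20 µM; growth read once vehicle control cultures reached saturation at 30 °C; 1 = growth at the plate median or of vehicle wells; lower values mean less growth of the strain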
Conditions: growth OD

Measured: normalized growth

OC[C@@H]1CCCN2CCCC[C@H]12
inactive: S. cerevisiae deletion strains, locus YJR066W, strain TOR1, active compounds read low 0.967 | S. cerevisiae deletion strains, locus YJR075W, strain HOC1, active compounds read low 1.02 | S. cerevisiae deletion strains, locus YKL009W, strain mrt4, active compounds read low 1.02 | S. cerevisiae deletion strains, locus YKL068W, active compounds read low 1.01 | S. cerevisiae deletion strains, locus YKL085W, strain MDH1 (second series), active compounds read low 1 | S. cerevisiae deletion strains, locus YKL085W, strain MDH1, active compounds read low 1 | S. cerevisiae deletion strains, locus YKL160W, strain elf1, active compounds read low 1.02 | S. cerevisiae deletion strains, locus YKR001C, strain vps1, active compounds read low 1.01 | S. cerevisiae deletion strains, locus YKR026C, strain gcn3, active compounds read low 1.06 | S. cerevisiae deletion strains, locus YKR091W, strain srl3, active compounds read low 1.02 | S. cerevisiae deletion strains, locus YLL001W, strain dnm1, active compounds read low 0.995 | S. cerevisiae deletion strains, locus YLL026W, active compounds read low 1.03 | S. cerevisiae deletion strains, locus YLL041C, strain sdh2, active compounds read low 1.01 | S. cerevisiae deletion strains, locus YLR027C, strain aat2, active compounds read low 1.02 | S. cerevisiae deletion strains, locus YLR039C, strain RIC1, active compounds read low 1.02 | S. cerevisiae deletion strains, locus YLR058C, strain SHM2, active compounds read low 1.01 | S. cerevisiae deletion strains, locus YLR102C, strain apc9, active compounds read low 1.01 | S. cerevisiae deletion strains, locus YLR113W, strain HOG1, active compounds read low 1.01 | S. cerevisiae deletion strains, locus YLR221C, strain rsa3, active compounds read low 1.02 | S. cerevisiae deletion strains, locus YLR258W, strain gsy2, active compounds read low 1.04 | S. cerevisiae deletion strains, locus YLR262C, strain YPT6 (second series), active compounds read low 1.04 | S. cerevisiae deletion strains, locus YLR262C, strain YPT6, active compounds read low 1.06 | S. cerevisiae deletion strains, locus YLR268W, strain sec22, active compounds read low 1.03 | S. cerevisiae deletion strains, locus YLR320W, strain mms22, active compounds read low 0.99 | S. cerevisiae deletion strains, locus YLR330W, strain CHS5, active compounds read low 0.98 | S. cerevisiae deletion strains, locus YLR342W, strain FKS1 (second series), active compounds read low 0.977 | S. cerevisiae deletion strains, locus YLR342W, strain FKS1, active compounds read low 1.03 | S. cerevisiae deletion strains, locus YLR357W, strain rsc2, active compounds read low 1.02 | S. cerevisiae deletion strains, locus YLR370C, strain arc18, active compounds read low 1.03 | S. cerevisiae deletion strains, locus YLR371W, strain rom2, active compounds read low 1.01 | S. cerevisiae deletion strains, locus YLR384C, strain iki3, active compounds read low 1.03 | S. cerevisiae deletion strains, locus YLR418C, strain cdc73, active compounds read low 1.03 | S. cerevisiae deletion strains, locus YML016C, strain PPZ1, active compounds read low 1 | S. cerevisiae deletion strains, locus YML032C, strain rad52, active compounds read low 0.995 | S. cerevisiae deletion strains, locus YML120C, strain ndi1, active compounds read low 1.03 | S. cerevisiae deletion strains, locus YML124C, strain tub3, active compounds read low 1 | S. cerevisiae deletion strains, locus YMR058W, strain fet3, active compounds read low 1.03 | S. cerevisiae deletion strains, locus YMR078C, strain ctf18, active compounds read low 1.01 | S. cerevisiae deletion strains, locus YMR125W, strain sto1, active compounds read low 1.05 | S. cerevisiae deletion strains, locus YMR129W, active compounds read low 1.04 | S. cerevisiae deletion strains, locus YMR205C, strain PFK2, active compounds read low 1.01 | S. cerevisiae deletion strains, locus YMR223W, strain ubp8, active compounds read low 1 | S. cerevisiae deletion strains, locus YMR231W, strain pep5, active compounds read low 1.04 | S. cerevisiae deletion strains, locus YMR263W, strain SAP30, active compounds read low 0.999 | S. cerevisiae deletion strains, locus YMR307W, strain GAS1, active compounds read low 1 | S. cerevisiae deletion strains, locus YNL067W, strain RPL9B, active compounds read low 1 | S. cerevisiae deletion strains, locus YNL071W, strain lat1, active compounds read low 1.03 | S. cerevisiae deletion strains, locus YNL183C, strain NPR1, active compounds read low 0.964 | S. cerevisiae deletion strains, locus YNL209W, strain ssb2, active compounds read low 1.02 | S. cerevisiae deletion strains, locus YNL233W, strain BNI4, active compounds read low 1.01 | S. cerevisiae deletion strains, locus YNL248C, strain rpa49, active compounds read low 1.03 | S. cerevisiae deletion strains, locus YNL250W, strain rad50, active compounds read low 1.03 | S. cerevisiae deletion strains, locus YNL271C, strain bni1, active compounds read low 1 | S. cerevisiae deletion strains, locus YNL298W, strain CLA4, active compounds read low 1.01 | S. cerevisiae deletion strains, locus YNL307C, strain MCK1, active compounds read low 1.03 | S. cerevisiae deletion strains, locus YNL322C, strain KRE1 (second series), active compounds read low 1.04 | S. cerevisiae deletion strains, locus YNL322C, strain KRE1, active compounds read low 1 | S. cerevisiae deletion strains, locus YNR049C, strain mso1, active compounds read low 1.03 | S. cerevisiae deletion strains, locus YNR052C, strain pop2, active compounds read low 1.01 | S. cerevisiae deletion strains, locus YOL006C, strain TOP1, active compounds read low 1.06 | S. cerevisiae deletion strains, locus YOL012C, strain htz1 0.808 | S. cerevisiae deletion strains, locus YOL147C, strain pex11, active compounds read low 1.02 | S. cerevisiae deletion strains, locus YOR001W, strain rrp6, active compounds read low 1.02 | S. cerevisiae deletion strains, locus YOR061W, strain CKA2, active compounds read low 1.01 | S. cerevisiae deletion strains, locus YOR069W, strain VPS5, active compounds read low 1.01 | S. cerevisiae deletion strains, locus YOR070C, strain gyp1, active compounds read low 1.04 | S. cerevisiae deletion strains, locus YOR080W, strain dia2, active compounds read low 1.03 | S. cerevisiae deletion strains, locus YOR083W, strain WHI5, active compounds read low 0.97 | S. cerevisiae deletion strains, locus YOR106W, strain vam3, active compounds read low 1.05 | S. cerevisiae deletion strains, locus YOR136W, strain idh2, active compounds read low 1.03 | S. cerevisiae deletion strains, locus YOR144C, strain elg1, active compounds read low 1.01 | S. cerevisiae deletion strains, locus YOR184W, strain ser1, active compounds read low 1.02 | S. cerevisiae deletion strains, locus YOR231W, strain MKK1, active compounds read low 1.03 | S. cerevisiae deletion strains, locus YOR265W, strain rbl2, active compounds read low 1.01 | S. cerevisiae deletion strains, locus YOR270C, strain vph1, active compounds read low 1.14 | S. cerevisiae deletion strains, locus YOR290C, strain snf2, active compounds read low 1.04 | S. cerevisiae deletion strains, locus YOR316C, strain cot1, active compounds read low 1.01 | S. cerevisiae deletion strains, locus YPL051W, strain arl3, active compounds read low 1.04 | S. cerevisiae deletion strains, locus YPL055C, strain LGE1, active compounds read low 1.01 | S. cerevisiae deletion strains, locus YPL078C, strain atp4, active compounds read low 1.04 | S. cerevisiae deletion strains, locus YPL106C, strain sse1, active compounds read low 1.03 | S. cerevisiae deletion strains, locus YPL240C, strain hsp82, active compounds read low 1.04 | S. cerevisiae deletion strains, locus YPL241C, strain CIN2, active compounds read low 1 | S. cerevisiae deletion strains, locus YPL256C, strain CLN2, active compounds read low 1.01 | S. cerevisiae deletion strains, locus YPR119W, strain clb2, active compounds read low 1.02 | S. cerevisiae deletion strains, locus YPR141C, strain kar3, active compounds read low 1.01 | S. cerevisiae deletion strains, locus YPR163C, strain tif3, active compounds read low 1.01 | S. cerevisiae deletion strains, locus YPR167C, strain met16, active compounds read low 1.01 | S. cerevisiae deletion strains, strain wtn01, active compounds read low 1.03 | S. cerevisiae strains, strain wild type, active compounds read low 0.979
